Reference: PubChem BioAssay AID652192 (Johns Hopkins Ion Channel Center, 2013)
Potency and affinity values are given separately.

The compounds below were run against Potassium voltage-gated channel subfamily KQT member 2 (Rattus norvegicus) (UniProt O88943) (assay: block of rat KCNQ2 potassium channel – cell-based, FluxOR thallium flux, concentration-response, selectivity assay for TASK1 inhibitor project, SAR follow-up (AID 652192)). Details: KCNQ2 cell line, FluxOR thallium flux fluorescence; series mostly up to 30 µM; flux ratio, lower = inhibition: at the top concentration;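 active = peak inhibition of the KCNQ2 potassium channel over 30% at some tested dose, with a fitted dose response curve; inactive = no inhibition at any dose, or no curve fitted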.
Chain of Potassium voltage-gated channel subfamily KQT member 2 (Rattus norvegicus) (O88943 whole entry, looked up): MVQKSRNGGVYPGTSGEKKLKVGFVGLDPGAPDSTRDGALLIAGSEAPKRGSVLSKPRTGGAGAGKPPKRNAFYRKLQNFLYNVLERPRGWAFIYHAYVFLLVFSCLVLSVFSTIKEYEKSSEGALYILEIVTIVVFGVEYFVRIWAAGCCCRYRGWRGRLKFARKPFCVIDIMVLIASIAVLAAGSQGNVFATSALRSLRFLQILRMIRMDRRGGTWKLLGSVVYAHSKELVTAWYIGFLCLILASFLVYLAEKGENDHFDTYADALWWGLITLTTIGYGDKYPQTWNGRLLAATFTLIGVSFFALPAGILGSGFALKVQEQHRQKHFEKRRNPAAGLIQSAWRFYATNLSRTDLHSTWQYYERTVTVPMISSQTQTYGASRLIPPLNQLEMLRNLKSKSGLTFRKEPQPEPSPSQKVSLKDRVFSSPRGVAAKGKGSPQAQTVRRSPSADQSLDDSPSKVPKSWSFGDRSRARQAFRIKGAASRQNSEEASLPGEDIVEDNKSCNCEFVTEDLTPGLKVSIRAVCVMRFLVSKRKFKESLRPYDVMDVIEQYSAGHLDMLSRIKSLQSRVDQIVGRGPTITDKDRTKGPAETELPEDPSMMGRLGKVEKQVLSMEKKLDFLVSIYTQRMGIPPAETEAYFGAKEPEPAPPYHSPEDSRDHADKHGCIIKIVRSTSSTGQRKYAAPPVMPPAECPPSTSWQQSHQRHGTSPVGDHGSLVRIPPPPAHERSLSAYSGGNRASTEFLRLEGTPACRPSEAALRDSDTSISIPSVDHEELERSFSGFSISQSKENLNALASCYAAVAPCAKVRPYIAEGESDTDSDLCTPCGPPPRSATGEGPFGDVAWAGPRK

Flux ratio, lower = inhibition, inactive:
O=C(Nc1cccc(NC(=O)C2CCCCC2)c1)c1ccccc1 0.215, CCOc1ccccc1NC(=O)c1cccc(NC(=O)C2CCCCC2)c1 0.19, COc1ccccc1NC(=O)c1cccc(NC(=O)C2CCCC2)c1 0.19, Cc1cccc(C(=O)Nc2cccc(NC(=O)C3CCCCC3)c2)c1 0.167, CCOc1ccccc1C(=O)Nc1cccc(NC(=O)C2CCCC2)c1 0.144, Cc1cccc(C(=O)Nc2cccc(NC(=O)c3ccccc3C)c2)c1 0.203, COc1ccccc1C(=O)Nc1cccc(NC(=O)c2ccccc2C)c1 0.166, Cc1cccc(C(=O)Nc2cccc(NC(=O)c3ccc(N(C)C)cc3)c2)c1 0.206, COc1c(F)cccc1C(=O)Nc1cccc(NC(=O)c2cccc(C)c2)c1 0.365, COc1ccccc1C(=O)Nc1cccc(NC(=O)c2ccccc2C(C)C)c1 0.177, CCOc1ccccc1NC(=O)c1cccc(NC(=O)c2ccccc2OC(F)(F)F)c1 0.183, Cc1cccc(C(=O)Nc2cccc(NC(=O)c3ccccc3C(F)(F)F)c2)c1 0.155, CCOc1ccccc1NC(=O)c1cccc(NC(=O)c2ccccc2)c1 0.184, O=C(Nc1cccc(NC(=O)c2cccs2)c1)c1ccccc1 0.191, CCOc1ccccc1NC(=O)c1cccc(NC(=O)C2CCCC2)c1 0.186, COc1ccccc1C(=O)Nc1cc(NC(=O)c2cccc(C)c2)ccc1F 0.461, CCCC(=O)C1CCN(c2ncnc3c2CN(C(=O)c2ccc(-c4ccccc4)cc2)CC3)CC1 0.204, O=C(Nc1cccc(NC(=O)c2cccc(C(F)(F)F)c2)c1)c1ccccc1 0.145, CCOc1ccccc1C(=O)Nc1cccc(NC(=O)c2ccccc2C(F)(F)F)c1 0.177, O=C(Nc1cccc(NC(=O)c2ccoc2)c1)c1ccccc1 0.171, COc1ccccc1NC(=O)c1cccc(NC(=O)c2ccccc2)c1 0.168, CCOc1ccccc1NC(=O)c1cccc(NC(=O)C2CC2)c1 0.189, O=C(Nc1cccc(NC(=O)c2ccncc2)c1)c1ccccc1 0.191, Cc1cccc(C(=O)Nc2cccc(NC(=O)c3ccco3)c2)c1 0.192, Cc1cccc(C(=O)Nc2cccc(NC(=O)c3ccccc3C(C)C)c2)c1 0.166, CC(C)(C)c1ccc(C(=O)Nc2cccc(NC(=O)c3ccccc3)c2)cc1 0.169, Cc1cccc(C(=O)Nc2cccc(NC(=O)c3ccncc3)c2)c1 0.163, CN(C)c1ccc(C(=O)Nc2cccc(NC(=O)c3ccccc3)c2)cc1 0.189, CCOc1ccccc1NC(=O)c1cccc(NC(=O)c2ccc(C)cc2)c1 0.18, Cc1cccc(C(=O)Nc2cccc(NC(=O)c3ccccc3)c2)c1 0.441, COc1ccccc1C(=O)Nc1cccc(NC(=O)c2cccc3ccccc23)c1 0.22, O=C(Nc1cccc(NC(=O)c2ccccc2C(F)(F)F)c1)c1ccccc1 0.219
